# Experimental data reported in paper PMC4336329 (PLoS ONE, 2015).
# In all, about 310,000 compounds went through this assay and about 14,000 (4.5%) showed an effect of 50% or more. The effect is printed as a negative number. This excerpt belongs to a sample that is enriched for strong results.
# Biological target: human ether-à-go-go-related gene (hERG) potassium channel (human, UniProt Q12809)
# Assay: primary screen, population patch clamp on CHO cells stably expressing hERG; higher = less effect of the substance
# 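Further: peak tail current of the secondary pulse compared with the same well before compound.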
# Chain of human ether-à-go-go-related gene (hERG) potassium channel (Q12809 whole entry, looked up): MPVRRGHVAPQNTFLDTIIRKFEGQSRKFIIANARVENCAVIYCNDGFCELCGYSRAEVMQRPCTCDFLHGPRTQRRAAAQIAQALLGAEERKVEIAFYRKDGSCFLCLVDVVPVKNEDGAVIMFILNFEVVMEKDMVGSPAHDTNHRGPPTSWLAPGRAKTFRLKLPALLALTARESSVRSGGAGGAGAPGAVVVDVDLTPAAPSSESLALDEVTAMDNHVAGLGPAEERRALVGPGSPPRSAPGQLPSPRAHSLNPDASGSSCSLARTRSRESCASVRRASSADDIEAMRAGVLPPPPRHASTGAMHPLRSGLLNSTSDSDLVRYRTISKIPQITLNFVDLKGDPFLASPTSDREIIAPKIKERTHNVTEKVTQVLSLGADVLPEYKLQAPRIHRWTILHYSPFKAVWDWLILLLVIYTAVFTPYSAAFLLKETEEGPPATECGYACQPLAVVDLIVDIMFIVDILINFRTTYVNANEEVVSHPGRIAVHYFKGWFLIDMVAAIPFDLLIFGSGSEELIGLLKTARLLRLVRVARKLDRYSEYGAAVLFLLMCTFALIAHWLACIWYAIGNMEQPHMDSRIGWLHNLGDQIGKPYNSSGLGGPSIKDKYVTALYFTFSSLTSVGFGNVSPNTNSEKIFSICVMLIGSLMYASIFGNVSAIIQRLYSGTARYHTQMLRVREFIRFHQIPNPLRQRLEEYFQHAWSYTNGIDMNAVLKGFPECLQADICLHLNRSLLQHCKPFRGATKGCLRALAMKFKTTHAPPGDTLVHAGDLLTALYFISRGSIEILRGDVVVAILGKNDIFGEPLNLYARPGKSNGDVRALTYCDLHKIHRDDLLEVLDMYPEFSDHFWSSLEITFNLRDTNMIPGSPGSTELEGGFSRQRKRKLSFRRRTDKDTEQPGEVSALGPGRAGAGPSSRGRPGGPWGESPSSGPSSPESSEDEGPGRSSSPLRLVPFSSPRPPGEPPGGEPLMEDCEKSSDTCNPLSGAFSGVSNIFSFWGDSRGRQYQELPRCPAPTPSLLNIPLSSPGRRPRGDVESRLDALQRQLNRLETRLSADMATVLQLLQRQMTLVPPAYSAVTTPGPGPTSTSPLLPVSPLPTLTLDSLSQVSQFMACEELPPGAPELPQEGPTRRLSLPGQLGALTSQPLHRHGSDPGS
row,Compound,"hERG current change (%, negative = inhibition) at 10uM"
1,COc1ccccc1N1CCN(c2ncnc3sc(C(=O)NCC4CCCO4)c(C)c23)CC1 (centres unmarked),-5%
2,Cc1oc(-c2cccc(Cl)c2)nc1CN1CCC(C(=O)NCc2ccco2)CC1,-78%
3,C=C1CCN(c2ccc(C(=O)NCCC)cc2[N+](=O)[O-])CC1,-48.3%
4,O=C(Nc1cccc([N+](=O)[O-])c1)N1CCN(c2ccccc2)CC1,-38.7%
5,CCOCCCNC(=S)N1C2CCC1CC(NC(=O)NC13CC4CC(CC(C4)C1)C3)C2 (centres unmarked),-8.16%
6,O=C(CN1CCC(n2nnc3cc(C(F)(F)F)ccc32)CC1)NCc1cccs1,-74.5%
7,CC(C)(C)N/C=C(\C#N)S(=O)(=O)c1ccc(Br)cc1,-10.5%
8,COc1ccc(-n2cc(CNCCN3CCOC3=O)c(-c3ccccc3Cl)n2)cc1,-18.5%
9,O=C(NC(=S)Nc1ccc(Oc2ccc(Cl)cc2)cc1)c1ccccc1,10.7%
10,CCOC(=O)c1cc2occc2n1CC(=O)N1CCOCC1,6.95%
11,Cc1ccc([N+](=O)[O-])cc1S(=O)(=O)Nc1ccccn1,9.5%
12,O=C(CSc1nc(Nc2ccccc2)nc(N2CCOCC2)n1)Nc1ccc([N+](=O)[O-])cc1,9.65%
13,Cc1ccccc1COc1ccc(-c2nn[nH]n2)cc1,13%
14,Cn1c(=O)c2c(nc(SCCN3CCCCC3)n2Cc2ccccc2)n(C)c1=O,-76%
15,Cc1cc(C)cc(NC(=O)N2C3CCCC2CC(NC(=O)C2CC2)C3)c1 (centres unmarked),17%
16,CCCCNC(=O)c1ccc(N2CCOCC2)c(NS(=O)(=O)c2ccc(OC)cc2)c1,-40.4%
17,Cc1ccc(-c2nn(-c3ccccc3)cc2C(=O)NCCCN2CCCC2=O)cc1,-17.1%
18,O=C(O)c1cccc2c1C(=O)N(CC1CCCO1)C2 (centres unmarked),24.2%
19,CCn1c(=O)n(CC)c2cc(NS(=O)(=O)c3ccccc3)ccc21,-68.7%
20,O=C(c1ccc(C(=O)N2CCCc3ccccc32)nc1)N1CCCc2ccccc21,-9.08%
21,Cc1ccc(S(=O)(=O)N2CCOCC2)c2nsnc12,-3.38%

row,Compound,"hERG current change (%, negative = inhibition) at 10uM"
1,Cc1cc(Cl)ccc1NC(=O)CN1CCCC1,27.1%
2,CCC(=O)N1CCN(c2ccccc2NC(=O)c2ccc(-c3cccc([N+](=O)[O-])c3)o2)CC1,-34.1%
3,O=C(Nc1cc(Cl)cc(Cl)c1)N1CCN(C(=O)C2CCCO2)CC1 (centres unmarked),-26.4%
4,COc1cc(C2(O)CCCCC2C)cc(OC)c1OC (centres unmarked),15.9%
5,Cc1cc(S(=O)(=O)Nc2ccc(C(=O)NCC(c3ccco3)N3CCCCC3)cc2)ccc1F (centres unmarked),-41.2%
6,Cc1c(Br)c([N+](=O)[O-])nn1C(C)C(=O)N1CCc2ccccc2C1 (centres unmarked),-13.4%
7,Cn1c(SCC(=O)Nc2nc3ccccc3s2)nnc1-c1ccccc1,10.3%
8,O=C(N[C@@H](Cc1ccccc1)c1nc2ccccc2[nH]1)c1cc([N+](=O)[O-])ccc1Cl,-28%
9,COC(=O)Nc1sc2c(c1C(N)=O)CCCCCC2,11.9%
10,CCOC(=O)C1CCN(S(=O)(=O)c2ccc(OCC(=O)OC)cc2)CC1,-9.54%
11,Oc1ccccc1C1=Nc2ccccc2N=C(c2ccco2)C1,-12.7%
12,O=C(CCc1nc2cccnc2n1Cc1ccccc1)NCCc1ccc(Cl)cc1,-78.6%
13,O=C(CCN1CCN(CC(=O)Nc2ccccc2Cl)CC1)Nc1ccccc1F,-69.1%
14,COc1ccc(-c2cnc3n2CCCCC3)cc1,-33.1%
15,Nc1nc(NC(=O)c2ccccc2)nn1-c1ccccc1,-70.9%
16,Cc1cccc(OCC(=O)Nc2ccccc2N2CCCCC2)c1,2.17%
17,Oc1cccc(-n2nnnc2SCc2ccccc2F)c1,7.33%
18,O=C(NCC(=O)N1CCN(C(=O)c2ccco2)CC1)c1ccccc1,-7.74%
19,CCc1nnc(NC(=O)CSc2nnc(COc3ccccc3C)o2)s1,15.2%
20,COc1cccc(/C=N/NC(=O)c2nc(-c3ccccc3)cc(-c3ccccc3)n2)c1O,-9.46%
21,COc1nc(N)c(S(=O)(=O)c2ccccc2)cc1C#N,-19%

row,Compound,"hERG current change (%, negative = inhibition) at 10uM"
1,CCc1cccc(C)c1N(C(=O)Cn1c(=O)[nH]c2ccccc21)C(C)COC (centres unmarked),-4.31%
2,CC(C)CNC(=O)c1cccc(NC(=O)COc2ccc([N+](=O)[O-])cc2)c1,-57.4%
3,CCOc1ccc(OCCC(=O)OCC(=O)c2c(N)n(C)c(=O)n(C)c2=O)cc1,-23%
4,Cc1cc(=O)c(C(=O)O)nn1-c1cccc(C(F)(F)F)c1,-74.6%
5,Cc1ccc(S(=O)(=O)NC(C(=O)Oc2cc3oc(=O)cc(C)c3cc2Cl)C(C)C)cc1 (centres unmarked),-34.3%
6,O=c1oc2ccccc2c2c1nnn2CCO,8.06%
7,COc1ccc(OCCSc2nc(N)cc(=O)[nH]2)cc1,-1.77%
8,CCCCC/S(CC1CC1(Cl)Cl)=N\S(=O)(=O)c1ccc(C)cc1 (centres unmarked),15.8%
9,O=C(NCCC1CCCCN1S(=O)(=O)c1ccc(F)cc1)C(=O)NCc1ccccn1 (centres unmarked),-11.9%
10,O=C(O)C(=O)O.c1ccc(CCNC2CCCCCC2)cc1,-4.67%
11,COc1ccc(C(=O)Nc2nc3ccccc3s2)cc1OC,-65.8%
12,Cc1cccc(N2CCN(C(=S)NCCc3ccccc3)CC2)c1C,-5.03%
13,O=C(NCCC1=CCCCC1)Nc1ccc2nsnc2c1,8.84%
14,Cc1ccc(NC(=O)c2sc3ncn(CC(=O)N4CCN(c5ccccn5)CC4)c(=O)c3c2C)cc1Cl,-7.77%
15,Cc1cc(C)n(-c2cccc(CN(C)Cc3nc(-c4cnccn4)no3)c2)n1,10.8%
16,O=C(Nc1ccncc1)c1cc(S(=O)(=O)N2CCCCC2)ccc1Cl,-56.2%
17,CN1CCN(CCCNC(=O)c2nnc(Cc3c(F)cccc3Cl)o2)CC1,-3.44%
18,CCCN1CCN(C(=O)c2ccc3nc(CC)c(CC)nc3c2)CC1,1.54%
19,Nc1cc(C(=O)Nc2ccc(Cl)cc2)ccc1N1CC2CC(C1)c1cccc(=O)n1C2 (centres unmarked),-62.1%
20,O=C(CCc1nnc2ccc(NCc3ccccc3Cl)nn12)N1CCC2(CC1)OCCO2,-67.7%
21,CN(C)CCN(C(=O)C1=COCCO1)c1nc2ccc(Cl)cc2s1.Cl,-73.1%

row,Compound,"hERG current change (%, negative = inhibition) at 10uM"
1,CC(=O)NC12CC3CC(C1)CC(C(=O)N1CCN(S(=O)(=O)c4ccccc4[N+](=O)[O-])CC1)(C3)C2,-20.8%
2,C=CCn1c(SCC(=O)Nc2ccc(N3CCOCC3)cc2)nnc1-c1ccco1,2.29%
3,C/C(=C/c1ccccc1)C(=O)N1CCN(c2ccc(F)cc2)CC1,-42.2%
4,CSC1=C(C#N)C(c2ccc(Cl)cc2)C2=C(CC(C)(C)CC2=O)N1 (centres unmarked),-6.94%
5,Cn1c(O)c(N=Nc2ccc(S(=O)(=O)N3CCOCC3)cc2)c(=O)n(C)c1=O,10.8%
6,CC1CCc2cc(F)cc3c(O)c(C(=O)NCC4CCCO4)c(=O)n1c23 (centres unmarked),-13.4%
7,CCOc1ccccc1CNC(=O)Cn1ccc2cc(S(=O)(=O)N3CCCCCC3)ccc21,10.4%
8,CCCCCCc1ccc(N2C[C@H](CCCCC)[C@@H](CC(=O)NCc3ccccc3)C2=O)cc1,-1.8%
9,Cc1ccc(-c2cn(-c3ccccc3)c3[n+]2CCCS3)cc1.[Br-],-29.1%
10,CCOC(=O)c1ccccc1NC(=O)c1c(F)c(F)c(F)c(F)c1F,10.2%
11,COc1ccc(NC(=O)CSC2=C(C#N)C(c3ccco3)C3=C(CCCC3=O)N2)c(OC)c1 (centres unmarked),-33.2%
12,CCOP(=O)(OCC)C(NC(=O)Nc1cccc(Cl)c1)C(N)=O (centres unmarked),8.47%
13,Cc1ccc(NC(=O)c2ccc(NCCN)c([N+](=O)[O-])c2)cc1Cl,-14.3%
14,CCCc1[nH]n(-c2nc3ccccc3s2)c(=O)c1C=NCC(C)C,-75.4%
15,CCOC(=O)c1cnc(SC)nc1Oc1cccc(NC(=O)c2ccc(C)cc2)c1,11.4%
16,Cc1ccc(C(=O)C2CCN(CC(=O)Nc3ccccc3C)CC2)cc1,-68.9%
17,Cc1ccccc1CN1CCC(CNC(=O)C2CCCN(c3ncnc4c3nc3n4CCCCC3)C2)CC1 (centres unmarked),-7.3%
18,Cc1nn(CC(=O)N2CCN(c3ccccc3)CC2)c(C)c1[N+](=O)[O-],-9.49%
19,COc1ccc(-c2cc(C(=O)N3CC4(C)CC3CC(C)(C)C4)no2)cc1OC (centres unmarked),-20.1%
20,COc1ccc(CNC2CCCc3ccccc32)c(OC)c1 (centres unmarked),-36.9%
